The record followed here is PubChem BioAssay.

As a reminder, the EC50 is the concentration needed to bring the measured effect to its halfway point. By inhibition is commonly meant the drop in the measured response relative to a control, in per cent.

A short description of test [1]: blockers of MitoPT in mitochondria (AID 1580). The settings on record: isolated mitochondria, permeability transition inhibition.
Test [2] deals with Huntingtin (Homo sapiens) (UniProt P42858). Description: mutant huntingtin aggregation blockers – QA1, dose response (AID 1584). The settings on record: in vitro mutant huntingtin aggregation assay; confirmation test; at 10 µM; stronger effect = lower value.
Huntingtin (Homo sapiens), sequence (P42858 whole entry, looked up): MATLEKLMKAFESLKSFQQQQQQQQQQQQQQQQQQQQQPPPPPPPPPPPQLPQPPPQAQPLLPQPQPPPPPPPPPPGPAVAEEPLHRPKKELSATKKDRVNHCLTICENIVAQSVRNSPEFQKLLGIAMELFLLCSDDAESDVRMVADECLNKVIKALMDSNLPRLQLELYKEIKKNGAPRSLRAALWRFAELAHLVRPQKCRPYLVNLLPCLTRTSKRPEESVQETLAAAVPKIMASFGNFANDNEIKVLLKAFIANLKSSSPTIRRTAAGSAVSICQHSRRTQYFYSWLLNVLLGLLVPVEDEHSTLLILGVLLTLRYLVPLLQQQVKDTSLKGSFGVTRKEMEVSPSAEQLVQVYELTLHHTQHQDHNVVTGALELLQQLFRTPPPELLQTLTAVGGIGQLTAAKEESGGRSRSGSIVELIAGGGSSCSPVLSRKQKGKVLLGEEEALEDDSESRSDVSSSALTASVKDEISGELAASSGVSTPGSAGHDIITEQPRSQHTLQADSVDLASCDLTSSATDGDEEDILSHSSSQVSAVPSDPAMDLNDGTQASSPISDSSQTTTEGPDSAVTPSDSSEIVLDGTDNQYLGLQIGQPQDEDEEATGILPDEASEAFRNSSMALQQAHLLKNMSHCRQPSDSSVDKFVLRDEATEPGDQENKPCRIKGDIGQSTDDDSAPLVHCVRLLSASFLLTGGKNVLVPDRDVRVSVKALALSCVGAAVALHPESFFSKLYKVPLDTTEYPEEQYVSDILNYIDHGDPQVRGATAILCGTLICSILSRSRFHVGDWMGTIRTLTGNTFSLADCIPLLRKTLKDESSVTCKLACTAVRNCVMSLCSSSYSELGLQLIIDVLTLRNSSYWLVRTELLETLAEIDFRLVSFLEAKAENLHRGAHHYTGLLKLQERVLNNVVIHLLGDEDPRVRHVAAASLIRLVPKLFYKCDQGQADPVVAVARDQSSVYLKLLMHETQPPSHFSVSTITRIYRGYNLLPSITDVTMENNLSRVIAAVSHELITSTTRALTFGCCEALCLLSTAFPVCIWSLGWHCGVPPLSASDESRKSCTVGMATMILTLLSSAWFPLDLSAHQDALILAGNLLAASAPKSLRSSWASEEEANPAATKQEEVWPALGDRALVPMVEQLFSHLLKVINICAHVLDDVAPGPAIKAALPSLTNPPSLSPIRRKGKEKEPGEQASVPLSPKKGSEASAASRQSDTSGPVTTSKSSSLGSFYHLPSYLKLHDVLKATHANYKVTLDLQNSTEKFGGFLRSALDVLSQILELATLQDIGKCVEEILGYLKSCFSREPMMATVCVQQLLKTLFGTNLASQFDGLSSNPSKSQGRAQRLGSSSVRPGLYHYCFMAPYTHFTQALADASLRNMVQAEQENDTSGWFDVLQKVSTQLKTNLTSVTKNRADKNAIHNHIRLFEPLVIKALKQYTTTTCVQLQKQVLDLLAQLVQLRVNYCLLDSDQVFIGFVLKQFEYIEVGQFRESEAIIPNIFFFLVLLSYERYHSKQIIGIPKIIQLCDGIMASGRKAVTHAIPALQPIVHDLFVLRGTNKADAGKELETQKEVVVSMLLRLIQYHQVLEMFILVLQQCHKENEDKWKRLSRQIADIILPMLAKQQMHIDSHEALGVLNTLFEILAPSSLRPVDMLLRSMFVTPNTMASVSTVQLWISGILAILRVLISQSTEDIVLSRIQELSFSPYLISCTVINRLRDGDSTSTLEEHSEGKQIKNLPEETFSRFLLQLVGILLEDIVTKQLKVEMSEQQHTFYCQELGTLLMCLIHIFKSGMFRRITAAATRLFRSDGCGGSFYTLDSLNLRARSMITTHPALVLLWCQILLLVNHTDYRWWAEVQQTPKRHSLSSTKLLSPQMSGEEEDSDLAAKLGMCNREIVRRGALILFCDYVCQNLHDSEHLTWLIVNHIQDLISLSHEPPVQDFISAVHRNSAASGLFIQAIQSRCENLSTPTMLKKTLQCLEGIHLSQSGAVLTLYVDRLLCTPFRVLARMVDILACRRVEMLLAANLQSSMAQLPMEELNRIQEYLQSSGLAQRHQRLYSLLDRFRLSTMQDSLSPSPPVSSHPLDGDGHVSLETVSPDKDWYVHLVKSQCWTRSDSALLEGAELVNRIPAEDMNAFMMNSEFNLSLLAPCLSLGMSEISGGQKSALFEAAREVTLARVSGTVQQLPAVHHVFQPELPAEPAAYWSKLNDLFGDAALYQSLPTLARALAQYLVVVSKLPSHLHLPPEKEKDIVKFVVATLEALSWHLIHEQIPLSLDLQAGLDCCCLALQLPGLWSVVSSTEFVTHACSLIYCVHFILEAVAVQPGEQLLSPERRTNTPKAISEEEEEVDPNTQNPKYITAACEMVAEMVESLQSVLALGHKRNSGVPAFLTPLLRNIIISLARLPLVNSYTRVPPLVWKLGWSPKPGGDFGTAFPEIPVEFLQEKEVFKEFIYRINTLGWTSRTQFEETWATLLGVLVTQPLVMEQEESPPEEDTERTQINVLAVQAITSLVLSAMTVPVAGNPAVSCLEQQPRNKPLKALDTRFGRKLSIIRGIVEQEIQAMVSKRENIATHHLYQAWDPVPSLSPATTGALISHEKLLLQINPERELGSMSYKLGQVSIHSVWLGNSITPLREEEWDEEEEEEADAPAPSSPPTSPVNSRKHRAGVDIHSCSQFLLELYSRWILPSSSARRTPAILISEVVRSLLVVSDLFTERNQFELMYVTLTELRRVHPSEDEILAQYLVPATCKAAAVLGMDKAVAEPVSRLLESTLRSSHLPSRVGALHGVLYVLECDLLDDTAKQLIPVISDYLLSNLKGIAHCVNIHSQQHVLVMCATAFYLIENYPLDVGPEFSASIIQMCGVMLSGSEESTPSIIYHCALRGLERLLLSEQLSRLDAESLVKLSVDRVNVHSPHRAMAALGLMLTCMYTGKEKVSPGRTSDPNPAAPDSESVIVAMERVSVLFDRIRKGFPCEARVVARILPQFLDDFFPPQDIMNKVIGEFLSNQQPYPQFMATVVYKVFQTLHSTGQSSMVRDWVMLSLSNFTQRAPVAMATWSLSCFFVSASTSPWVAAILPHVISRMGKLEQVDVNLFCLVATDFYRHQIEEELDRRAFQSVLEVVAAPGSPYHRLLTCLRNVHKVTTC
A short description of test [3]: glutamate excitotoxicity neuroprotectants – cell-based, TUNEL DNA degradation staining, MNGlu (AID 1594). The settings on record: motor neurons, glutamate-induced death, at 1 µM, stronger effect = higher value.
Test [4] can be described thus: blockers of polyQ-driven CASP3 activation – cell-based (AID 1583). The settings on record: polyglutamine-induced caspase-3 activation, cell assay; stronger effect = higher value;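 tested at 10 µM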.
A short description of test [5]: yeast 75Q aggregation reduction – 75Q-TubU reporter (AID 1593). The settings on record: Yeast 75Q polyglutamine aggregation reporter.
Test [6] in a line: restoration of touch response, mutant HTT neurons – whole organism, C. elegans mechanosensory neurons, N-terminal huntingtin (AID 1599). Particulars: C. elegans polyQ-huntingtin mechanosensory neurons, stronger effect = higher value.
Test [7] can be described thus: blockers of cytochrome c efflux from mitochondria – biochemical, purified mitochondria (AID 1603).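 Note: mouse liver mitochondria challenged with calcium chloride; signal normalized to the plate average as 100%.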 The settings on record: stronger effect = lower value.
The nature of test [8]: polyglutamine aggregate formation blockers (AID 1604). The settings on record: polyglutamine-induced protein aggregation inhibition assay; stronger effect = higher value; tested at 2.5 µM.

Records with an inconclusive call do not appear. For some of these results: Results with a measured potency or affinity are listed apart. The source made the active and inactive calls. The rule behind the calls is not given here.

Turning to `Oc1c(Cl)cc(Cl)cc1Sc1cc(Cl)cc(Cl)c1O`, the EC50 in test [1] is 300 nM (active).
For the molecule `Oc1c(Cl)cc(Cl)c(Cl)c1Cc1c(O)c(Cl)cc(Cl)c1Cl`, in test [1], the EC50 is 300 nM (active).
Turning to `C=Cc1c(C)c2cc3[nH]c(cc4nc(cc5nc(cc1[nH]2)C(C)=C5CCC(=O)O)C(CCC(=O)O)=C4C)c(C)c3C=C`, the aggregation ratio in test [2] was 0.595.
On the same count and under the same terms, under `O=C1c2c(O)cccc2Cc2cccc(O)c21` stands 0.75.
On to `Cc1nnc(NS(=O)(=O)c2ccc(N)cc2)s1`, for which the protection in test [3] is 35% (active).
Same read-out and setting: for `NS(=O)(=O)c1cc2c(cc1Cl)NC(CSCc1ccccc1)=NS2(=O)=O` the value was 57% (active).
As to `CNC[C@H](O)c1cccc(O)c1`, the inhibition in test [4] was -27.4%. Moreover, the score in test [5] stood at 1.21. The rescue above control in test [6] was -6.19. Besides, the cytochrome c release ratio in test [7] came out at 0.84. Besides, the inhibition of aggregation in test [8] is 47.4%.
The matching figures for `CC1(C)S[C@@H]2[C@H](NC(=O)C(C(=O)O)c3ccccc3)C(=O)N2[C@H]1C(=O)O` (stereo partly specified): 9.67%, 1.9, -7.2, 0.95 and 60.9%.
In the case of `CN(Cc1cnc2nc(N)nc(N)c2n1)c1ccc(C(=O)N[C@@H](CCC(=O)O)C(=O)O)cc1`, in test [4], the inhibition was 25.6%. Further, in test [5], the score was 0.69. In addition, in test [6], the rescue above control is -10.9. The cytochrome c release ratio in test [7] turned out to be 1.08. Further, the inhibition of aggregation in test [8] is 74.6%.
The matching figures for `CN1CCN(CC(=O)N2c3ccccc3C(=O)Nc3cccnc32)CC1`: 9.26%, 1.57, 18.8, 1.27 and 63.5%.
The matching figures for `COc1ccc(C(=O)c2ccccc2)c(O)c1`: 16.9%, 0.23, 9.82, 1.17 and 35%.
As to `NC(=O)NC1NC(=O)NC1=O` (stereo unspecified), the inhibition in test [4] is 2.28%. This molecule also came in with a score in test [5] of 1.2. The molecule also displayed a rescue above control in test [6] of -1.57. The cytochrome c release ratio in test [7] stood at 0.93. Moreover, the inhibition of aggregation in test [8] was 74.6%.
For `O=C1C(O)=C(O)C(=O)C(O)=C1O`, in test [4], the inhibition turned out to be 0.61%. In test [5], this molecule had a score of 0.92. The rescue above control in test [6] is -5.82. Moreover, the cytochrome c release ratio in test [7] is 1.43. The molecule also showed an inhibition of aggregation in test [8] of 8.97%.
For `Nc1nc(=S)c2[nH]cnc2[nH]1`, the inhibition in test [4] was 7.19%. The molecule further returned a score in test [5] of 1.07. For the same molecule, the rescue above control in test [6] is -10.2. Further, the cytochrome c release ratio in test [7] was 0.96. This molecule also showed an inhibition of aggregation in test [8] of 83.1%.
The matching figures for `NC(=O)c1ncn([C@@H]2O[C@H](CO)[C@@H](O)[C@H]2O)c1O`: 7.18%, 1.36, -8.77, 0.91 and 49%.
The corresponding values for `CC(=O)NCCCCCC(=O)O` are 22.1%, 1.42, -0.56, 1.37 and 74.4%.
`CCCCOC(=O)c1ccc(N)cc1`: in test [4], the inhibition turned out to be 10.7%. Further, the score in test [5] is 0.73. This molecule showed a rescue above control in test [6] of 12.6. For the same molecule, the cytochrome c release ratio in test [7] stood at 0.92. Further, in test [8], the inhibition of aggregation stood at 7.84%.
The corresponding values for `Oc1c(I)cc(I)c2cccnc12` are 17.6%, -0.2, -12.4, 1.04 and 24.2%.
On to `CCCCOc1ccc(C(=O)CCN2CCCCC2)cc1`, for which, in test [4], the inhibition is -5.19%. Moreover, the score in test [5] is 1.14. Moreover, in test [6], the rescue above control stood at 14.1. The cytochrome c release ratio in test [7] was 0.48. The molecule also came in with an inhibition of aggregation in test [8] of 80.3%.
The matching figures for `Oc1cccc(O)c1`: 9.11%, 1.66, 3.39, 0.9 and 60.3%.
Consider `NCCCCCC(=O)O`, for which the inhibition in test [4] is -5.51%. The score in test [5] was 1.37. Besides, the rescue above control in test [6] came to 1.88. In test [7], the cytochrome c release ratio stood at 1.36. The inhibition of aggregation in test [8] was found to be 75.6%.
As to `CCCCOc1cc(C(=O)NCCN(CC)CC)c2ccccc2n1`, in test [4], the inhibition was -0.9%. In test [5], this molecule came in with a score of 1.3. In addition, in test [6], the rescue above control was -3.49. Moreover, the cytochrome c release ratio in test [7] was 1.15. Also, in test [8], the inhibition of aggregation amounted to 50%.
With `CC(=O)N(O)CCCCCNC(=O)CCC(=O)N(O)CCCCCNC(=O)CCC(=O)N(O)CCCCCN`, the inhibition in test [4] is -1.64%. Moreover, the score in test [5] turned out to be 0.93. For the same molecule, the rescue above control in test [6] was -3.69. Further, the cytochrome c release ratio in test [7] is 0.93. The inhibition of aggregation in test [8] turned out to be 63.2%.
